This is an account of results in ChEMBL document CHEMBL3988442, “University of Dundee, Small-Polar-MMV Screening Library” (2021).

The whole screen tested about 48,000 compounds, of which about 13,000 (27%) showed an effect of 50% or more. Some of the results follow.

For the test, the system named is Wolbachia pipientis. Kind of test: Anti-Wolbachia Cell-Based Screen. Format: functional. The arrangement: scale not given: in the data most compounds retested in dose-response had high values. To be noted: 5 µM.
Consider `Cc1nc(C)c(C(=O)N2CCCc3c(F)ccc(F)c32)o1`, for which the “Percent Effect” value is on record as -4.238%. With `Cc1cc(N[C@H](CO)c2ccccc2)n2nc(C)cc2n1`, the “Percent Effect” value is listed as 1.495%.

Take `O=C(O)c1cc(-c2cn[nH]c2)cc(S(=O)(=O)N2CCSCC2)c1`: the “Percent Effect” value is recorded as -7.646%. As for `CCOc1ncccc1Cn1cc(-c2ccc(CO)o2)nn1`, the figure is -3.735%; as for `N#Cc1cccc(OC2CCN(C(=O)c3cncc(O)c3)CC2)c1`, -9.362%; as for `CCOc1cc(=O)n2c(c1C(=O)OCc1cccc(C)c1)CCCC2`, 85.47%.

Consider `COc1ccc(CN2Cc3cnn(C)c3C(COCC3CC3)C2)cc1` (stereo unspecified), for which the “Percent Effect” value came out at 13.17%. As for `Cn1ccnc1CN(CCCO)CC(F)(F)F`, the figure is -6.784%. On to `Cc1nsc(NC(=O)N2CCC(C(C)(C)O)CC2)n1`, for which the “Percent Effect” value was -12.37%. As to `CCc1c(C(=O)N2CCOC(C)(C)C2)cnn1-c1ccccn1`, the “Percent Effect” value is recorded as 19.62%. For `O=S(=O)(NCC1CCN(CCN2CCOCC2)C1)c1ccccc1F` (stereo unspecified), the “Percent Effect” value is 14.41%. The same measure for `CC(C)(C)n1ccc(C(=O)N2CCCC(c3ccc(C(=O)O)cc3)C2)c1` (stereo unspecified): -5.053%; for `O=C(c1cc(=O)n(-c2ccccc2)[nH]1)N1CCCC(c2ccn[nH]2)C1` (stereo unspecified): 77.64%.

For `Cn1c2c(c(=O)n1C)CN(C(=O)c1ccsc1)CCC2`, the “Percent Effect” value was -11.42%. As for `CC(C)NC(=O)CC1COC2(CCN(Cc3cccnc3)CC2)C1.O=C(O)C(F)(F)F.O=C(O)C(F)(F)F` (stereo unspecified), the “Percent Effect” value turned out to be 94.4%.

Turning to `CC(C)c1ncc2c(n1)CN(CC1CCCCO1)CC2` (stereo unspecified), the “Percent Effect” value is listed as -13.54%.

For `Cc1nc(C)n(CC2CN(CC(=O)Nc3cccnc3)CCO2)n1` (stereo unspecified), the “Percent Effect” value was found to be 9.573%. The same measure for `Cc1ccc(N2CCC3(CCN(Cc4csc(C)n4)CC3)CC2)nn1`: -10.89%; for `CCC(=O)N1CCC2(CCN(Cc3cccc(F)c3)CC2)CC1.O=C(O)C(F)(F)F`: -2.197%.

Take `Cc1nc(O)c2nnn(C[C@H]3CCCN3C(=O)C(C)(C)C)c2n1`: the “Percent Effect” value is 2.685%. `COc1ccc2c(c1)OCC(Cc1cnc(N)c(C)c1)C2` (stereo unspecified): the “Percent Effect” value was 16.7%. As for `Cc1ccc(CN2CCOC3(CCCN(C(=O)c4ccco4)C3)C2)s1.O=C(O)C(F)(F)F` (stereo unspecified), the figure is 12.79%; as for `CC[C@@]1(O)CCN(C(=O)c2ccc(-n3cnnc3)cc2)C[C@H]1O`, 5.833%; as for `NC1CCc2c(ccc(=O)n2CC2CC2)C1` (stereo unspecified), -25.6%. As for `CN(CC1(CO)CCC1)C(=O)c1cc(COc2ccccc2F)[nH]n1`, the “Percent Effect” value is recorded as 109.5%.

In the case of `CCc1nccn1C1CCCN(C(=O)c2ccc3nncn3c2)C1` (stereo unspecified), the “Percent Effect” value is listed as -7.143%.

On to `O=C(C1CCCC1)N1CCn2c(nnc2C2CCCNC2)C1` (stereo unspecified), for which the “Percent Effect” value was 107.7%.

In the case of `Cc1c(Cl)cccc1NC(=O)N1CCC2(CC1)NC(=O)CC2C(=O)O` (stereo unspecified), the “Percent Effect” value is listed as -2.177%. Consider `CN(Cc1ccoc1)C(=O)CN1C(=O)OC(C)(C)C1=O`, for which the “Percent Effect” value is on record as -7.956%. Turning to `O=C(c1cc2c(s1)CCC2)N1CCC(c2cnccn2)CC1`, the “Percent Effect” value turned out to be 151.2%. As to `Cn1ncnc1-c1ccnc(N2CCC(C(O)c3cccs3)CC2)n1` (stereo unspecified), the “Percent Effect” value is on record as -11.63%. For the compound `CC(C)C(=O)N1CCC2(CC1)NC(=O)c1ccccc12.Cl`, the “Percent Effect” value is on record as -14.83%. As for `CCc1ccc(NS(=O)(=O)CC2=NC(=O)n3cccc3C2=O)cc1`, the “Percent Effect” value was 11.57%. For `Cc1cc(Br)cnc1NCCN1CCC(N(C)C)CC1`, the “Percent Effect” value is 23.33%. For the compound `CN1CC(=O)N(c2cccc(F)c2)CC12CCN(Cc1cncn1C)C2.O=C(O)C(F)(F)F.O=C(O)C(F)(F)F` (stereo unspecified), the “Percent Effect” value is -8.718%.

On to `Cc1ccc(C(=O)NCC2(O)CCOCC2)cc1Br`, for which the “Percent Effect” value is -13.19%. On to `CN(C)C(=O)NCc1cc2n(n1)CCN(C[C@H]1[C@@H]3CNC[C@@H]31)C2`, for which the “Percent Effect” value is reported as -18.92%.

In the case of `CN(C)S(=O)(=O)N1CCC(Oc2ccccn2)CC1`, the “Percent Effect” value came out at -12.57%. The same measure for `Cc1nc(CN2CCCn3c(nc(Cn4ccnc4)cc3=O)C2)cs1`: 17.01%; for `Cn1ccc(C(=O)N2CCC(Cc3cnc4[nH]ccc4c3)C2)n1` (stereo unspecified): 135.4%; for `Cc1ccc(NCCCNC(=O)C2CCCN(Cc3ccco3)C2)nc1` (stereo unspecified): -3.633%. As to `COCCN1CCc2onc(C(c3ccccc3)c3ccccc3)c2C1`, the “Percent Effect” value came out at 19.48%. As for `CC(=O)N1CC2(CCCCN2Cc2ccc(Cl)cc2)Cc2ccccc21` (stereo unspecified), the “Percent Effect” value was 100.4%. For the compound `CCc1nc(CN2CCCC(NCc3nnc(C4CC4)n3C)C2)no1` (stereo unspecified), the “Percent Effect” value worked out at 109.6%. For `CCS(=O)(=O)N1CCOC2(CCCN(c3ccccn3)C2)C1.O=C(O)C(F)(F)F` (stereo unspecified), the “Percent Effect” value is listed as -10.79%. In the case of `O=C(c1cccc2c1OCO2)N1CCCC(n2ccnc2)C1` (stereo unspecified), the “Percent Effect” value stood at 115.9%. As to `CCN1CCCC(CNC(=O)C2(c3cccc(Cl)c3)CC2)C1` (stereo unspecified), the “Percent Effect” value worked out at 3.483%. Regarding `CCCn1cc(-c2ccnc(NC3CCc4ccccc4C3)n2)c(C)n1` (stereo unspecified), the “Percent Effect” value is 0.5444%. The same measure for `Cc1noc(C)c1CN1C(=O)[C@H]2CC[C@@H]1CN(Cc1cccnc1N)C2`: 18.74%; for `CCCN(CCC)Cc1nnsc1Cl`: -13.3%; for `COCC1CC2(CCN(C(=O)c3occc3C)CC2)CN1C(C)C.O=C(O)C(F)(F)F` (stereo unspecified): 98.04%.

On to `CCn1cc(C(=O)N2CCCC(c3[nH]ncc3S(C)(=O)=O)C2)cn1` (stereo unspecified), for which the “Percent Effect” value is -1.066%. `COCc1cc(N(C)Cc2c(C)nn(C)c2C)n2nccc2n1`: the “Percent Effect” value was 12.12%.

For the compound `Cc1cc(N2CCCC2c2cnccn2)ncn1` (stereo unspecified), the “Percent Effect” value was -8.281%. With `Cc1nn(C)c(C)c1CC(=O)N1CCCC(n2ccnc2)C1` (stereo unspecified), the “Percent Effect” value amounted to -6.925%. As to `Fc1cnc(N2C[C@@H]3C[C@@H](c4nc(C5CC5)cs4)O[C@@H]3C2)nc1.O=C(O)C(F)(F)F`, the “Percent Effect” value is 94.12%.

For `COc1ccccc1C(=O)NC(CC(=O)O)c1cccs1` (stereo unspecified), the “Percent Effect” value is reported as 13.12%. In the case of `COc1cc(Cl)c(C)cc1-n1nnc(C(=O)O)c1C`, the “Percent Effect” value is given as 4.448%. For `CC(=O)N1CCCC2(CN(Cc3ccccc3C(F)(F)F)CCO2)C1` (stereo unspecified), the “Percent Effect” value is recorded as -3.341%. Turning to `CS(=O)(=O)N1CCO[C@@H]2CN(C(=O)c3ccnnc3)C[C@@H]2C1`, the “Percent Effect” value is given as 110.1%. As for `CC(=O)N1CCC1c1cc(NC2CCOCC2)nc(C)n1` (stereo unspecified), the figure is 79.3%. Turning to `O=C(O)C(F)(F)F.O=C(c1ccccc1F)N1CCC2(CC1)CC(N1CCCC1)CO2` (stereo unspecified), the “Percent Effect” value is 116.8%. As to `CN(C)C(=O)CO[C@H]1CO[C@@]2(CCN(Cc3ccsc3)C2)C1.O=C(O)C(F)(F)F`, the “Percent Effect” value is -11.41%. As for `COCCC(=O)N1CCN(CCN(C)C)c2ncccc2C1`, the figure is 4.239%; as for `CC(C)Cc1nc(CSCC(=O)N2CCC(C)CC2)no1`, 4.489%. The same measure for `Nc1ncccc1CN1C[C@@H](C(=O)O)[C@H](c2cccc(F)c2)C1`: -4.464%. Consider `N[C@@H](Cc1c[nH]cn1)C(=O)N1CCC(Oc2ccc(Cl)cc2)CC1`, for which the “Percent Effect” value was 129.2%. Regarding `Nc1nc2c(c(N3CCC(CCn4cccn4)CC3)n1)CCNCC2`, the “Percent Effect” value is 1.454%. As for `CCC(C)N(Cc1cccnc1)Cc1cc2c(cc1Cl)OCO2` (stereo unspecified), the figure is -26.91%; as for `O=C(O)C(F)(F)F.O=C(c1cocn1)N1C[C@@H]2CN(Cc3ccco3)CCO[C@@H]2C1`, -2.402%; as for `CCNC(=O)O[C@H]1COCCN(c2nc3ccccc3s2)C1`, 2.544%. Turning to `Cn1ncnc1NCc1ccccc1Cl`, the “Percent Effect” value came out at 98%. In the case of `CCC1=N[C@@]2(CC[C@@H]3CN(Cc4ccccc4F)C[C@@H]32)C(=O)N1.O=C(O)C(F)(F)F`, the “Percent Effect” value was -10.48%.

Regarding `OC1(CN2CCC(Cc3ncccn3)CC2)CCOCC1`, the “Percent Effect” value came out at 87.8%.

Take `CNC(=O)[C@@H]1C[C@@H](N)CN1c1nnc(-c2ccccc2)s1`: the “Percent Effect” value is reported as -7.13%. As to `N#Cc1ccnc(N2CCC(NCCN3CCOCC3)CC2)c1`, the “Percent Effect” value came out at -1.692%. Turning to `CN(Cc1ncc[nH]1)S(=O)(=O)c1cccc(C(=O)N2CCOCC2)c1`, the “Percent Effect” value came out at -7.295%. For `Cc1cc(F)ccc1CN1CCC(O)(CN2CCCCC2)C1` (stereo unspecified), the “Percent Effect” value is -5.371%. The same measure for `NCC1CN(c2nc(-c3ccccc3)nc3c2CCNCC3)CCO1` (stereo unspecified): 2.56%; for `OCCN1CCC(CNCc2ccc(N3CCCCC3)cc2)CC1`: -10.73%; for `Cc1ccc(-c2cc(CNCCn3cc(C)cn3)on2)cc1`: -23.87%. On to `CCc1cc(NC(=O)N2CCC(Oc3cccnc3)C2)n(C)n1` (stereo unspecified), for which the “Percent Effect” value is -19.7%.

Take `CC(CCS(C)(=O)=O)NC(=O)NCc1ccc2c(c1)CCC2` (stereo unspecified): the “Percent Effect” value is on record as 5.194%.

Take `Cc1cnn(CCNCc2nnc(-c3occc3C)o2)c1`: the “Percent Effect” value is 122.9%. In the case of `CN(Cc1cc(C(C)(C)C)n[nH]1)C(=O)c1ccc2nccn2c1`, the “Percent Effect” value stood at 54.27%. Turning to `OC[C@@H]1CCCN1Cc1cn(C2CCN(C3CCCC3)CC2)nn1`, the “Percent Effect” value turned out to be -5.2%. Consider `Cc1ccn2c(=O)cc(CSCC(=O)Nc3nnc(C(C)C)s3)nc2c1`, for which the “Percent Effect” value was 111%. As for `COCCN1C(=O)CO[C@H]2CN(Cc3ccccc3Cl)C[C@@H]21`, the figure is 128.8%; as for `Cc1noc(C)c1CN(C)Cc1cnc(N2CCOCC2)nc1`, -2.338%. Consider `Cc1cnc(C(=O)N2CCC(COCc3ccccc3)C2)cn1` (stereo unspecified), for which the “Percent Effect” value is recorded as 0.6759%.

As for `Cc1ccc(CN2CCc3onc(C(=O)N4CCCC4)c3C2)o1.O=C(O)C(F)(F)F`, the “Percent Effect” value worked out at 105.8%.

In the case of `CC(C)c1nc(N2CCC(N3CCSCC3)CC2)c2cnn(C)c2n1`, the “Percent Effect” value is 102.9%. On to `CNC(=O)c1cccc(NC(=O)NCc2ccc(SC)cc2)c1C`, for which the “Percent Effect” value was -19.71%.

Regarding `N#Cc1csc(CN(CC(=O)N2CCCC2)CC2CCCO2)c1` (stereo unspecified), the “Percent Effect” value was 4.573%. As to `CC(C)Oc1ccc(-c2csc(Cn3ccc(=O)[nH]c3=O)n2)cc1`, the “Percent Effect” value was found to be -3.236%. For the compound `CC1CCCCN1CCNC(=O)c1ccn(-c2ccc(F)cc2)n1` (stereo unspecified), the “Percent Effect” value was 4.653%.

`COCCN(CCOC)C(=O)c1cccc(Cn2nc(C)cc2C)c1`: the “Percent Effect” value is reported as -2.572%. Regarding `COc1cccc(NC(=O)CNc2ccc(C(=O)N(C)C)c(Cl)c2)c1`, the “Percent Effect” value came out at 14.49%. With `Cc1nn(C)cc1CN1CCc2nc(-c3cccnc3)nc(O)c2C1`, the “Percent Effect” value was determined as 87.93%. The same measure for `CCS(=O)(=O)N1C[C@@H](c2cc(O)nc(C)n2)[C@H](c2ccccc2F)C1`: 95.46%; for `c1cc2ccc(N3CCN(Cc4ccc5c(c4)OCO5)CC3)nc2[nH]1`: -12.23%.
